BaF3 tox: reduces parental Ba/F3 cell viability, JAK2V617F counter-screen; CellTiter-Glo ATP luminescence; inhibition, % at 5.6 µM; 220,000 tested, 1.1% active; AID 1486;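 active = inhibition above a per-campaign cutoff, the mean inhibition of all tested compounds plus 3 SD, cut at about 27% in these data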;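 note: 0% = DMSO wells and 100% = JAK Inhibitor I control wells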
aSyn 5UTR inh: 5' untranslated region of α-synuclein, MLPCN primary screen; inhibition, % (tested at 7.5 µM); alpha-synuclein 5'UTR reporter, inhibitor activity; 300,000 tested, 0.82% active; in the data active = inhibition above about 60%; inconclusive = no clear call, values can overlap the other calls;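 note: H4 neuroglioblastoma cells stably carrying SNCA 5'UTR luciferase fusion; 0% = DMSO wells and 100% = positive control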
IEC-6 cytotox: IEC-6 cytotoxicity, counter-screen for KLF5 inhibitors | luminescence viability | inhibition, % at 5 µM | 290,000 tested, 0.78% active | AID 1825;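 note: 0% = plate median of test compound wells and 100% = cytotoxic reference compound wells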
APP transl inh: APP translation inhibition; AID 1285; 190,000 tested, 0.82% active; SH-SY5Y APP 5'UTR-luciferase reporter, luminescence; inhibition, % at 2 µM;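 active = inhibition above a set limit, derived from the sample mean plus 3 SD, cut at about 45% in these data; inconclusive = one replicate passes the limit while the other fails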
KLF5 inhibitor: kruppel-like factor 5 inhibition | DLD-1 KLF5 promoter-luciferase reporter, luminescence | inhibition, % at 5 µM | 290,000 tested, 0.23% active;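 active = inhibition above a per-plate limit of that plate's mean compound inhibition plus 3 SD, cut at about 60% in these data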;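 note: 0% = DMSO wells and 100% = LY294002 at 200 µM; higher means less KLF5 promoter-driven luciferase light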
Ba/F3 V617F tox: reduce viability of Ba/F3 cells dependent on JAK2V617F; Ba/F3 EpoR-JAK2V617F viability, ATP luminescence; 220,000 tested, 1.1% active; inhibition, % at 5.6 µM;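 active = inhibition above the campaign mean plus 3 SD over all tested compounds, cut at about 24% in these data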;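 note: cytokine-independent growth of Ba/F3 cells driven by EpoR plus mutant JAK2; 0% = DMSO-treated cells and 100% = JAK inhibitor I control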
IEC-6 cytotox cf: confirmation of cytotoxic compounds in rat IEC-6 intestinal epithelial cells | inhibition, % at 5 µM | IEC-6 rat intestinal epithelial viability, luminescence | 1,900 tested, 63% active | AID 1907 | shares compounds with IEC-6 cytotox;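 note: 0% = vehicle and 100% = reference cytotoxic drug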
The depositor's hits bear a star; u = inconclusive; x = no result shown. Shown are actives, neighbours in structure and some others; about 2.2% of the full set was active somewhere. Cut-off read from the data, not from the text of the source, unless noted: active = inhibition above about 22%; inactive = the rest.

SMILES	BaF3 tox	aSyn 5UTR inh	IEC-6 cytotox	APP transl inh	KLF5 inhibitor	Ba/F3 V617F tox	IEC-6 cytotox cf
O=c1c2nncn2c2cc(C(F)(F)F)ccc2n1CCNc1ncc(C(F)(F)F)cc1Cl	-5	26	-6	x	-36	0	x
O=C(NCc1ccccc1)C1CCC(CNS(=O)(=O)c2cccs2)CC1 (stereo not drawn)	x	3	-6	x	1	x	x
CN(C)C(=S)Nc1nc2ccccc2s1	4	-137	30*	-63	-182	3	-5
CN(C)c1ccccc1C(=O)c1ccccc1N(C)C	75*	-6	74*	91*	-18	77*	22*
COC(=O)N/N=C/c1cn(Cc2ccccc2F)c2ccccc12	-5	51	4	x	-22	1	x
O=C1C(=O)N(CCS(=O)(=O)c2ccccc2)c2ccc(Cl)cc21	x	-27	40*	x	-15	x	4
Nc1cc2nn(-c3ccccc3)nc2cc1Cl	0	-157	102*	-199	-92	-1	46*
Cc1cccc(CS(=O)(=O)c2ncc(Cl)c(C(=O)Nc3nnc(C(C)C)s3)n2)c1	x	-98	60*	x	25	x	14
COc1ccc(/C=N\NC(=O)c2ccccc2F)cc1COc1ccc(F)cc1F	x	-1	80*	x	60	x	62*
COc1ccc(COc2cc(-c3cccc(OC)c3)nc3ccc(NC(=O)c4ccc(C)cc4)cc23)cc1	11	2	8	8	24	5	x
CCOCCCNS(=O)(=O)c1ccc(NC(=O)c2ccccc2)cc1	4	-6	0	-6	-2	-3	x
CCc1cc(C(=O)N/N=C/c2ccc(OC)cc2)c2ccccc2n1	x	-38	30*	x	49	x	17
CCCCn1c(N)c(N(CCOC)C(=O)CCNC(=O)c2ccccc2Cl)c(=O)[nH]c1=O	x	14	-1	x	8	x	x
CCN(CC(=O)NCc1ccc2c(c1)OCO2)S(=O)(=O)c1ccc(F)cc1	x	9	3	x	4	x	x
CC(=O)Nc1ccccc1NC(=O)C(F)(F)F	1	12	3	-23	-10	-3	x
N#CC1=C2SCC(O)(c3ccccc3)N2C(=O)CC1c1ccccc1 (stereo not drawn)	79*	-16	77*	92*	56	82*	60*
C/C(=N\NC(=O)c1cc(C)nc2ccccc12)c1ccncc1	x	-12	42*	x	38	x	-4
O=C(Nc1ccccc1SCC1CSc2nc3ccccc3c(=O)n21)c1ccccc1 (stereo not drawn)	4	25	50*	-5	8	-1	32*
c1ccc(-n2nnnc2Cc2nnnn2-c2ccccc2)cc1	3	10	8	4	-10	5	x
O=C(O)c1ccc(N/N=C/C=C/c2ccccc2[N+](=O)[O-])cc1	-1	-127	24*	-113	-135	4	39*
Cc1nnc(N/N=C/c2c(Cl)cccc2Cl)n1N	0	-2	102*	4	-3	-1	-13
Cc1cccc(NC(=O)c2cccnc2Oc2ccccc2)c1C(=O)O	x	4	-5	x	-28	x	x
Cc1c(NC(=O)c2ccc([N+](=O)[O-])o2)cccc1-c1nc2ncccc2o1	x	-228	100*	x	14	x	22
CCn1c(=O)cc(OCC(=O)NCc2ccc(C)o2)c2ccccc21	6	25	23*	8	-9	2	13
COc1cc2c(cc1OC)CN(C(=O)CN1CCN(S(=O)(=O)c3ccccc3)CC1)CC2	x	-5	1	x	-15	x	x
SMILES	BaF3 tox	aSyn 5UTR inh	IEC-6 cytotox	APP transl inh	KLF5 inhibitor	Ba/F3 V617F tox	IEC-6 cytotox cf
COc1ccc(NS(=O)(=O)c2cc(Br)cc3c2N(C(C)=O)CC3)cc1	x	-30	38*	x	31	x	33*
COc1cccc(Cn2c(NCc3ccccn3)nc3c2c(=O)n(C)c(=O)n3C)c1	1	x	2	-20	-12	1	x
O=C(CNC(=O)N1CC(=O)Nc2ccccc21)NCc1ccc(Cl)cc1	x	-39	-7	x	-23	x	x
COc1ccc(-c2nnc(SC)nc2-c2ccc(OC)c([N+](=O)[O-])c2)cc1[N+](=O)[O-]	x	11	x	x	x	x	x
COc1cc2c(cc1OC)CN(C(=O)CNS(=O)(=O)c1ccc(C)c(C)c1)CC2	x	46	4	x	-9	x	x
CCc1ccc(S(=O)(=O)/N=C2\C=CC(=O)c3ccccc32)cc1	4	-22	7	35	-3	-2	x
O=C(CN(C(=O)CCC(=O)Nc1ccccn1)C1CCCC1)NCc1ccccc1	x	-2	-4	x	-6	x	x
CCCCCCCCn1c2c(c(=N)c3ccccc31)CCC2	82*	59	40*	-10	55	99*	37*
Cc1ccc2[nH]c3c(c2c1)CCCC3NC(=O)CCl (stereo not drawn)	x	15	56*	x	43	x	60*
O=C(Nc1nc2ccc(S(=O)(=O)N3CCCC3)cc2s1)C1CCCCC1	79*	72*	70*	77*	36	82*	56*
Cc1cc(C(=O)OCC(=O)NCc2ccco2)c(C)n1-c1ccc(F)cc1	4	80*	45*	75*	-4	-1	57*
COc1ccc2nc(-c3ccccc3)[nH]c2c1	8	-71	4	-178	-116	4	x
COc1ccc(NC(=S)N2CCC(C(=O)c3ccc(C)cc3)CC2)c(OC)c1	6	-5	-2	-4	-15	3	x
COc1ccc(/C=N/Nc2snc(SC)c2C#N)cc1OC	3	-146	41*	-92	-21	0	31*
CCOc1ccc(C(=O)N/N=C(\c2ccccc2)c2ccccn2)cc1	80*	46	26*	72*	19	86*	68*
Cc1ccc(-c2nc(CSCC(=O)N3CCN(c4ccccn4)CC3)c(C)o2)cc1	7	22	-1	12	-18	-3	x
CCOc1cc(NC(=O)c2cccs2)c(OCC)cc1NC(=O)CCC(=O)NCc1ccccn1	64*	6	57*	x	37	81*	12
Cc1cc(C)cc(NC(=O)c2ccc([N+](=O)[O-])o2)c1	59*	-31	103*	71*	9	95*	24*
CC(/C=N/NC(=O)c1cccc(F)c1)=C\c1ccccc1	x	-254	28*	x	-48	x	6
O=C1CC2(CCN(C(=O)c3c(F)cccc3F)CC2)Oc2ccccc21	x	19	x	x	x	x	x
CN1C[C@@H]2C[C@@H](C3=Cc4cc(Cl)ccc4OC3)N3CCC[C@@]23C1=O	7	12	-3	-5	-37	-1	x
COc1ccccc1NS(=O)(=O)c1ccc(N2CCOCC2)c(NC(=O)c2ccco2)c1	10	13	0	-34	-25	3	x
CCOC(=O)C(C)NC(=O)c1cn(-c2ccc(OC)cc2)c(=O)c2ccccc12 (stereo not drawn)	x	13	2	x	-50	x	x
COc1cccc(N=Nc2ccc3cccnc3c2O)c1	x	16	30*	x	61	x	56*
CCOC(=O)Nc1nc(-c2ccccc2)c(C(=O)c2ccc(Cl)cc2)s1	77*	114*	86*	94*	59	73*	57*

Screens as filed in PubChem BioAssay.
